The values below come from the supplement of paper PMC6555819.

This test deals with PPARa:RXRa (NR concentration 270 nM, RXRa partner concentration 90 nM). Description: PBM binding z-score (relative to random genomic background probes); higher = stronger binding; sequences stand for … in GC…GCGATTGACAGCGTAGAATGAAGG
The method, boiled down:
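Custom Agilent 4×180K protein-binding microarrays carried double-stranded probes, each with a 34-nt variable region. These regions held direct-repeat seeds, single-nucleotide variants, half-site ablations and random human genomic background sequences. Ligand-free nuclear receptor dimers were incubated on the arrays for 1 h, antibodies against each partner (one per run) detected binding, and scanned fluorescence was regression-normalized. Binding z-scores take the random background probes as reference.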
In the case of TCTAGCAGGCCAGAGGGTCACACAAGAGGTACGG, the PBM binding z-score is 3.11.
AGTCAAAGTTCACTTGGTAACGTAAGATTCAGCT displayed a PBM binding z-score of 3.85.
The figure for CCGACTGGGGCAGAAAGGTTACCATGCCATCCGG is 2.23; for GCTCGGAGGACACGGTCAGAGCTTTGTCCGTAGA it is -0.523.
For the sequence CCTATTAGTTGACCATAAGGTCAACCGAAGCTCG, the PBM binding z-score was determined as 4.06.
The figure for AGTCAAAGCTCATCTAGGTAACGTAAGATATGCT is 0.0609.
For TCTAGTTGGTCACGAAGGTCACACACGACGGGTA the value was 3.71.
For TCAGATAGGTAATACAGGTGAAAGTCGGCATCTA the value was 1.72.
As to CAGCCTAGGTCGGGGCCAGTATAGGAGGAACGTT, the PBM binding z-score is -0.00359.
CGAACTAGATCAAGGACAGTGAATCTCCGCACGC registered a PBM binding z-score of -0.388.
For CGTCCAAGGTCAAGGTCAGCGAAAGAGACTCGAA the value was 5.89; for CAGCCTAGGTCAAGGCCAGTATAGGAGGAACGTT, 3.45.
The figure for ATACCAAGGTGATCGTGAGGTGGTTGATACTAAC is 0.168; for CAAACTAGGTCGCAGAGGTCAAAGTCCGTGCGTA it is 5.7.
The figure for ATCTCTAAGTAAGACTCAGTTCAGTGAAGAACGC is 0.0114; for CGTCAAAGTTCAACTAAGGTAACGGAAAGCACGC it is 5.27.
Consider TCTTGTAGATTAAAGGTTAAGAAAGCCGAAGCCT, for which the PBM binding z-score was 3.56.
For TCGTATAGGTAAAGGTGAAAGTCGAACGATATGA the value was 2.87; for CCTGCTAGGTCAATGGTCAACTAAAGCAGCTCGC, 3.42.
TCTCGGACGACACGAAGGTCAGAGCTTTCCAGAG: the PBM binding z-score was determined as 1.96.
In the case of AAAGACAGGTGATGAAGGTAACTCAGGCTATCAT, the PBM binding z-score came out at 0.593.
On to TCTTGTAGTTCAGCAGGTTAAGAAAGCTGGCCAA, for which the PBM binding z-score is 1.5.
For TAGAGTAGGTTAGTCGGGGCATTCAGCCAACATA the value was 1.16; for CGTCCAAGGTCAGAGAGGTAAGTGAATGCCGAGT, 3.93; for CCGACTGTGGCAAAGGTTACCATACTCAGTACGA, 4.03.
The figure for CAGCCGAGGTCAGGGCCAGTATAGGAGGAACGTT is 5.6; for CCAACTAGGTCAAGGTCAAAGTCGGTTTGTGCCA it is 6.14; for CCTAGCAGGCCCATCTGGGTCACTCAAGGCTTGA it is 1.7.
For CATCAAAGTTCAACTAAGGTAACGTAAAGCACGC the value was 5.03; for ACTAGCTGGTCAGCTGAGGTCACACACAATTCGG, 3.58.
Turning to TCTTGTAGATCAACAGGAGGTTGAGAAAGATCGA, the PBM binding z-score came to 0.467.
The figure for CTACCAAGGTGAACAAGGTCGTGGATTACTATTC is 2.96.
For ACTCGGAGGACAAAGGTCAGAGCTACGCCAGTGA the value was 4.93; for TCTTGTAGATCAATAGAGTTTAAGAAAGTGCGCT, 0.514; for TAGCCCAGGTCATGCGGGCCAGTATAGTGTCGGC, 3.8.
For AGAACAAGGGCAATGAGTTGATAGCACGGGTGGC the value was 0.573; for CCTACTGGGCCACGAAAGGTCATTGAATCAGTGA, 4.68; for GCTTGTTGATCAAGGTTAAGAAAGACTAAGCTAA, 1.09.
As to CCTACTGGGCCAAGGACATTGATCAGTCAAAGCA, the PBM binding z-score is -0.141.
For AGAATGAGGTTATACCTAGATCAGGGAAGAAAGT the value was 3.15.
